Laboratory results published in PubChem BioAssay (NCI).
This is part of a sample that, as a whole, favours compounds with a hit. Of some 79,000 tested, about 15% had one in any assay. A number with no mark means an inactive call. The source made the active and inactive calls. Rule as the data show it: active = growth inhibition above about 70%; inactive = the rest. Where a SMILES comes first, the peptide text is derived from it. The star is where a group is joined. Trt = c1ccc(C(c2ccccc2)(c2ccccc2)*)cc1; OtBu = CC(C)(C)O*

test: NCI Yeast Anticancer Drug Screen. Data for the bub3 strain (AID 167); details: S. cerevisiae bub3 mutant strain, at 5.0 µM (retest, dose inferred, filed as 0.5), hits give high values
Procedure, shortened: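 Screening used yeast with an engineered genetic alteration affecting cell cycle control. Compound-exposed cultures were compared with vehicle cultures, and reduced growth was taken as inhibition.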

SMILES	growth inhibition
CCOC(=O)C(=N\Nc1cccc(C)c1C)/C(C)=N\NC(N)=S	3%
CCN(CC)CCNc1ccc(C)c2oc3ccc(O)cc3c(=O)c12	-4%
O=C1C(C=NC(=S)c2ccccc2)=C(O)c2ccccc21	31%
CCOC(=O)Cc1csc(/N=C\c2c(O)c3ccccc3oc2=O)n1	20%
CC(C)(CCCCC(C)(C)NCC1COc2ccccc2O1)NCC1COc2ccccc2O1 (stereo not drawn)	-15%
O=C1OC(c2ccc(O)cc2)=C(c2ccccc2)C1c1ccccc1 (stereo not drawn)	2%
O=C(c1ccccc1)C(Br)CCCC(Br)C(=O)c1ccccc1 (stereo not drawn)	23%
CCC(c1ccc(O)cc1)C(O)(CC)c1ccc(O)cc1 (stereo not drawn)	-11%
Cn1cnc2[nH]c(Cl)nc(=S)c21	-1%
O=C(NCCN1CCCC1)c1cn2c(ccc3sc4ccccc4c(=O)c32)n1	20%
CC(C)(C)OC(=O)CNC(=O)C(Cc1ccccc1)NC(=O)C(N)CSC(c1ccccc1)(c1ccccc1)c1ccccc1 (stereo not drawn) (H-Cys(Trt)-Phe-Gly-OtBu; configuration not given here)	1%
C/C(=N/NC(N)=S)C(CN(C)C)C(C1=C(O)c2ccccc2OC1)c1ccccc1 (stereo not drawn)	12%
O=C(CC(=O)c1ccccc1)CC(=O)c1ccccc1Br	-1%
O=C1OC2(c3ccccc31)c1cc(I)c(O)c(I)c1Oc1c2cc(I)c(O)c1I	15%
Nc1cc(Cl)c2c(c1)Cc1ccccc1-2	-6%
C1=Cc2ccccc2/C1=C/c1ccccc1	-4%
Cc1ccc(C2=CC(=O)/C(=C\C(=O)c3ccc(Cl)cc3)O2)cc1	22%
CC1(c2ccc(S(=O)(=O)c3ccccc3)cc2)OC(=O)C=CC1=O (stereo not drawn)	94% (active)
CCCc1cc(-c2ccc(O)c(CCC)c2)ccc1O	99% (active)
CCOC(=O)N1c2ccc3ccccc3c2C=CC1C#N (stereo not drawn)	-18%

SMILES	growth inhibition
N#CNc1nc(N)c(-c2ccc(Cl)cc2)c(C(=O)Nc2ccc(Cl)c(Cl)c2)n1	-2%
O=c1c(Cl)c(Cl)oc(Cl)c1Cl	43%
O=c1nc(-c2ccccc2)cc(-c2ccccc2O)[nH]1	0%
O=C(Cc1nc2ccccc2s1)C(=O)Nc1ccc(Cl)cc1	5%
c1ccc(OCC2c3ccccc3Nc3ccccc32)cc1	92% (active)
CCN(C(=O)C(F)(F)F)c1ccc2c(c1)C(=O)c1ccccc1-2	38%
Cc1cc2oc3c(ccc(=O)n3C)c(=O)c2c(C)c1Cl	18%
O=C(CC(O)(C(F)(F)F)C(F)(F)F)C(c1ccccc1)C(O)(C(F)(F)F)C(F)(F)F (stereo not drawn)	-14%
O=S(=O)(Sc1ccccc1)C(c1ccccc1)c1ccccc1	-4%
COc1ccc2c3c(ccc2c1)NC(C(=O)O)CC3 (stereo not drawn)	-6%
N#CSc1ccc2nc(NCO)sc2c1	12%
CC(CN(C)C)C(=O)c1cn(C)c2ccccc12 (stereo not drawn)	-2%
Cc1cc(Cl)nc2ccc(Cc3ccc4nc(Cl)cc(C)c4c3)cc12	8%
COc1ccc2c(c1)CN([C@@H](C)[C@H]1CC[C@H]3[C@@H]4CC[C@H]5C[C@@H](O)CC[C@]5(C)[C@H]4CC[C@]13C)CO2	91% (active)
FC(F)(F)c1nc(Cl)nc2nc[nH]c12	-1%
CC(C)C1COC(c2ccc3ccccc3c2-c2c(O[Si](C)(C)C(C)(C)C)ccc3ccccc23)=N1 (stereo not drawn)	8%
COc1cc2c(c(C3C(=O)N(C)c4ccc(Br)cc43)c1OC)OCO2 (stereo not drawn)	4%
c1ccc2c3[nH]c(c2c1)=Nc1ccc(cc1)-c1nc2ccc(cc2o1)N=c1[nH]c(c2ccccc12)=Nc1ccc2nc(oc2c1)-c1ccc(cc1)N=3	31%
c1ccc2nc3ccccc3nc2c1	-1%

same assay, conditions: S. cerevisiae bub3 mutant strain, at 50.0 µM (retest, dose inferred, filed as 5.0), hits give high values

SMILES	growth inhibition
CCOC(=O)C(=N\Nc1cccc(C)c1C)/C(C)=N\NC(N)=S	34%
CCN(CC)CCNc1ccc(C)c2oc3ccc(O)cc3c(=O)c12	41%
O=C1C(C=NC(=S)c2ccccc2)=C(O)c2ccccc21	81% (active)
CCOC(=O)Cc1csc(/N=C\c2c(O)c3ccccc3oc2=O)n1	42%
CC(C)(CCCCC(C)(C)NCC1COc2ccccc2O1)NCC1COc2ccccc2O1 (stereo not drawn)	79% (active)
O=C1OC(c2ccc(O)cc2)=C(c2ccccc2)C1c1ccccc1 (stereo not drawn)	29%
O=C(c1ccccc1)C(Br)CCCC(Br)C(=O)c1ccccc1 (stereo not drawn)	73% (active)
CCC(c1ccc(O)cc1)C(O)(CC)c1ccc(O)cc1 (stereo not drawn)	-11%
Cn1cnc2[nH]c(Cl)nc(=S)c21	-4%
O=C(NCCN1CCCC1)c1cn2c(ccc3sc4ccccc4c(=O)c32)n1	76% (active)
CC(C)(C)OC(=O)CNC(=O)C(Cc1ccccc1)NC(=O)C(N)CSC(c1ccccc1)(c1ccccc1)c1ccccc1 (stereo not drawn) (H-Cys(Trt)-Phe-Gly-OtBu; configuration not given here)	34%
C/C(=N/NC(N)=S)C(CN(C)C)C(C1=C(O)c2ccccc2OC1)c1ccccc1 (stereo not drawn)	12%
O=C(CC(=O)c1ccccc1)CC(=O)c1ccccc1Br	96% (active)
O=C1OC2(c3ccccc31)c1cc(I)c(O)c(I)c1Oc1c2cc(I)c(O)c1I	99% (active)
Nc1cc(Cl)c2c(c1)Cc1ccccc1-2	94% (active)
C1=Cc2ccccc2/C1=C/c1ccccc1	95% (active)
Cc1ccc(C2=CC(=O)/C(=C\C(=O)c3ccc(Cl)cc3)O2)cc1	22%
CC1(c2ccc(S(=O)(=O)c3ccccc3)cc2)OC(=O)C=CC1=O (stereo not drawn)	99% (active)
CCCc1cc(-c2ccc(O)c(CCC)c2)ccc1O	100% (active)
CCOC(=O)N1c2ccc3ccccc3c2C=CC1C#N (stereo not drawn)	-20%

SMILES	growth inhibition
N#CNc1nc(N)c(-c2ccc(Cl)cc2)c(C(=O)Nc2ccc(Cl)c(Cl)c2)n1	1%
O=c1c(Cl)c(Cl)oc(Cl)c1Cl	99% (active)
O=c1nc(-c2ccccc2)cc(-c2ccccc2O)[nH]1	87% (active)
O=C(Cc1nc2ccccc2s1)C(=O)Nc1ccc(Cl)cc1	-2%
c1ccc(OCC2c3ccccc3Nc3ccccc32)cc1	97% (active)
CCN(C(=O)C(F)(F)F)c1ccc2c(c1)C(=O)c1ccccc1-2	70% (active)
Cc1cc2oc3c(ccc(=O)n3C)c(=O)c2c(C)c1Cl	10%
O=C(CC(O)(C(F)(F)F)C(F)(F)F)C(c1ccccc1)C(O)(C(F)(F)F)C(F)(F)F (stereo not drawn)	41%
O=S(=O)(Sc1ccccc1)C(c1ccccc1)c1ccccc1	97% (active)
COc1ccc2c3c(ccc2c1)NC(C(=O)O)CC3 (stereo not drawn)	82% (active)
N#CSc1ccc2nc(NCO)sc2c1	97% (active)
CC(CN(C)C)C(=O)c1cn(C)c2ccccc12 (stereo not drawn)	-4%
Cc1cc(Cl)nc2ccc(Cc3ccc4nc(Cl)cc(C)c4c3)cc12	13%
COc1ccc2c(c1)CN([C@@H](C)[C@H]1CC[C@H]3[C@@H]4CC[C@H]5C[C@@H](O)CC[C@]5(C)[C@H]4CC[C@]13C)CO2	99% (active)
FC(F)(F)c1nc(Cl)nc2nc[nH]c12	4%
CC(C)C1COC(c2ccc3ccccc3c2-c2c(O[Si](C)(C)C(C)(C)C)ccc3ccccc23)=N1 (stereo not drawn)	8%
COc1cc2c(c(C3C(=O)N(C)c4ccc(Br)cc43)c1OC)OCO2 (stereo not drawn)	-1%
c1ccc2c3[nH]c(c2c1)=Nc1ccc(cc1)-c1nc2ccc(cc2o1)N=c1[nH]c(c2ccccc12)=Nc1ccc2nc(oc2c1)-c1ccc(cc1)N=3	95% (active)
c1ccc2nc3ccccc3nc2c1	45%
